# Screens as filed in PubChem.
# PostGolgi ctrl: inhibits growth of the yeast control strain; efflux-deficient yeast background strain, growth absorbance A615, 16 h; 98,000 compounds, 5% hits; inhibition, % at 10 µM; AID 738
# DAT uptake mod: changed human dopamine transporter uptake under cocaine IC80. 110,000 compounds, 1.3% hits. AID 449768. LLC-PK1 hDAT cells, [14C]-dopamine uptake with cocaine IC80; actives deviate in either direction. B-score at 10 µM. Q01959;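 active = Z score or B-score, a plate-position-corrected score, falls beyond the plate's 99.7% confidence bounds, in either direction; inactive = both scores lie inside the 99.7% bounds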;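 also: scored against the spread of the other compound wells on the same plate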
# PLAP activator: activators of human placental alkaline phosphatase; 96,000 compounds, 1.2% hits; purified PLAP enzyme, luminescent substrate read-out; hits give high values; activation fold at 20 µM; AID 696; in the data active = activation fold above about 2
# Target sequence (P05187 whole entry, looked up): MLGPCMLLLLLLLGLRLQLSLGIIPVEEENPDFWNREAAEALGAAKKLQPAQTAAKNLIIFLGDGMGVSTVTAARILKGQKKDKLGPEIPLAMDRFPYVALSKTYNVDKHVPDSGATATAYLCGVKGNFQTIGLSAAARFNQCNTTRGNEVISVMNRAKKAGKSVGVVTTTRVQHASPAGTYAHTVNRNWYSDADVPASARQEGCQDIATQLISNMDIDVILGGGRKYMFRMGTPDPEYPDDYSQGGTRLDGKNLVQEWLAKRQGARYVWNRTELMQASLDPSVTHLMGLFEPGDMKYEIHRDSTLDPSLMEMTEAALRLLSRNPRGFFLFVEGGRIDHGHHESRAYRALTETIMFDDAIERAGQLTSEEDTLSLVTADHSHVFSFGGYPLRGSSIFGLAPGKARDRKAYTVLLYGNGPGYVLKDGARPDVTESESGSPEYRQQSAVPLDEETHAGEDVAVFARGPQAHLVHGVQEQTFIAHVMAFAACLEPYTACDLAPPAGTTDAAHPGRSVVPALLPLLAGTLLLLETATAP
# D1 mod: allosterically modulates the human D1 dopamine receptor | P21728 | HEK293 D1, CRE-luciferase, dopamine EC30 potentiation; actives deviate in either direction | B-score at 10 µM | 58,000 compounds, 5.9% hits | AID 641;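 active = luminescence count or its row- and column-corrected plate score outside the 99.7% band of the plate's sample wells, on either side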
# Cav3 T inh: blocks human Cav3.2 T-type calcium channel | Cav3.2-expressing cells, Fluo-4 calcium fluorescence FDSS; hits give low values | 100,000 compounds, 4% hits | O95180 | B-score at 10 µM;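 active = single-dose well whose peak fluorescence ratio is a statistical outlier from its plate by either plate-standardised score or position-corrected B-score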
# PostGolgi yeast: growth inhibition of a yeast mutant, post-Golgi transport screen | 98,000 compounds, 0.9% hits | inhibition, % at 10 µM | AID 739 | post-Golgi transport phenotypic cell assay;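 also: yeast cells grown in 1536-well plates; yeast grown about 18 h at 30C before absorbance read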
# An asterisk follows results filed as active; nt = no result shown. Sampled rows, rich in hits. Any-hit rate of the full collection: about 12%. Rule as the data show it, unless noted: active = inhibition above about 30%; inactive = the rest.
SMILES,PostGolgi ctrl,DAT uptake mod,PLAP activator,D1 mod,Cav3 T inh,PostGolgi yeast
O=c1cc(CN2CCN(Cc3ccccc3)CC2)c2cc(Cl)ccc2o1,-1,-0.53,1.2,-4.2*,-0.05,1
O=C(Nn1cnnc1)c1cc(-c2ccccn2)nc2ccccc12,1,-1.2,0.9,-0.52,-1.4,10
Cc1occc1-c1nnc(SCC(=O)c2ccc(F)cc2)n1Cc1ccco1,14,1.6,1.2,0.29,-2.3,-2
CCSc1ncc(Cl)c(C(=O)N(Cc2ccc(N(C)C)cc2)C2CCS(=O)(=O)C2)n1 (stereo not drawn),16,0.43,1.3,0.7,3.5*,2
Brc1ccc2ncnc(NCc3ccccc3)c2c1,14,-0.98,0.7,nt,0.073,2
COc1ccc2nc(Nc3nc(CSc4nc5ccccc5s4)cc(=O)[nH]3)nc(C)c2c1,nt,-0.99,nt,nt,-1.4,nt
O=C(C1CC1)N1CCN=C1SCc1cccc(C(F)(F)F)c1,13,0.81,1,0.6,-1.6,6
CC(=O)N1c2ccccc2N(Cc2ccc(C)cc2C)C(=O)C1(C)C,27,-0.59,1.3,nt,-8.3*,0
CCOc1cc(S(=O)(=O)NCc2ccccn2)c(C)cc1C,0,nt,2.2*,-0.47,nt,-2
Cc1ccc(S(=O)(=O)NCCN=C(CN2CCCC2)NS(=O)(=O)c2ccc(C)cc2)cc1,32*,2.3,1.6,-0.42,0.16,-2
CCN(CC)C(=O)C1CCCN(c2ncnc3c2cnn3-c2ccc(Cl)cc2)C1 (stereo not drawn),nt,nt,nt,-3.6*,nt,nt
Cc1ccccc1NS(=O)(=O)c1ccc(NC(=O)CSCc2ccc(Br)cc2)cc1,91*,0.22,0.9,nt,-0.67,96*
O=C(NCc1ccc2[nH]c3c(c2c1)CCCC3)N1CCOCC1,30*,-0.45,1.4,nt,-0.46,21
CCN(CC)C(=O)COc1ccc(-c2ccccc2)cc1,21,1.5,1,-1.2,-1.4,-4
COc1ccccc1NC(=O)COc1ccc(C(F)(F)F)cc1[N+](=O)[O-],nt,-0.68,nt,nt,-1.8,nt
CN(C)c1nccc(N(Cc2ccccc2)Cc2ccccc2)c1C#N,30*,0.022,1.2,nt,-5.7*,0
CC(=O)Nc1ccc(NC(=O)CN2CCN(c3cccc(C(F)(F)F)c3)CC2)cc1,6,-0.19,1.1,nt,0.92,-7
COc1ccc(-c2cc(C(=O)Nc3c(C)nn(Cc4ccccc4Cl)c3C)no2)cc1,3,-0.34,0.8,nt,-3.2,-4
Cn1c(=O)[nH]c(=O)c2c1nc(N1CCN(Cc3ccccc3)CC1)n2CCCc1ccccc1,23,0.014,1.6,3.8,-1.2,-5
Cn1c(=O)c2ncn(CC(=O)Nc3cccc(-c4nc5ccccc5s4)c3)c2n(C)c1=O,1,1.3,1.2,nt,0.066,2
COc1ccccc1CNC(=O)CCN1C(=O)COc2ccccc21,0,0.7,0.9,0.75,0.55,4
CCCOc1ccc(NC(=O)CC2C(=O)N(C)C(=S)N2Cc2cccs2)cc1 (stereo not drawn),nt,0.21,nt,nt,-3.9*,nt
Cc1nc2sc(C(c3ccc(F)cc3)N3CCN(C(=O)c4ccco4)CC3)c(O)n2n1 (stereo not drawn),nt,nt,nt,1.6,nt,nt
O=C(O)CCc1nnc2n(Cc3ccc(F)cc3)c(=O)c3ccccc3n12,-4,0.24,0.9,nt,0.57,44*
O=C(CSCc1ccccc1)Nc1nccs1,3,-0.5,0.9,0.56,0.1,-13
SMILES,PostGolgi ctrl,DAT uptake mod,PLAP activator,D1 mod,Cav3 T inh,PostGolgi yeast
CC1(C)Cc2c(sc3c4nnnn4c4nnnn4c23)CO1,13,-1.4,1.2,nt,0.8,9
Cc1ccc(C)c(N2CCN(C(=O)COc3cc(=O)n(C)c4ccccc34)CC2)c1,38*,0.6,1.3,-0.031,nt,2
COc1ccc(-n2nc3c(c2NC(=O)c2cc4ccccc4oc2=O)CS(=O)(=O)C3)cc1,nt,nt,nt,1.6,nt,nt
CCOc1ccc(NC(=O)N(CCC(C)C)C2CCN(C(C)=O)CC2)cc1,-4,-0.31,2*,nt,0.19,15
CCOC(=O)C1=C(C)NC(C)=C(C(=O)OCC)C1/C=C/c1ccccc1,24,0.99,1,nt,-1.8,-7
COC(=O)c1cc2c(=O)n3ccccc3nc2n(C)c1=N,nt,nt,1.1,1.3,nt,nt
O=C(CCC(=O)c1ccc(F)cc1)Nc1cc(Cl)cc(Cl)c1,7,1.4,1.1,nt,-0.47,4
Cc1cccc(S(=O)(=O)c2c(N)n(/N=C/c3cccnc3)c3nc4ccccc4nc23)c1,8,3.2*,1.6,0.76,0.84,-4
Cc1ccc(C(=C2C3C=CC2C2C(=O)NC(=O)C32)c2ccc(C)cc2)cc1 (stereo not drawn),55*,0.21,1,nt,0.1,-1
CCc1nc2ccccc2n1Cc1cc(=O)n2cc(C)ccc2n1,2,0.95,1.2,-0.098,0.65,0
Cn1c(SCC(=O)NC2CC2)nnc1-c1cccc(NC(=O)c2ccccc2F)c1,18,0.38,0.9,nt,0.9,3
COC(=O)\C(C(C)=O)=C(/C=C/C=C/C=C/N(C)C)N(C)C,-1,0.028,1.5,nt,-7*,-4
Cn1nnnc1SCCNC/C=C/c1ccccc1,-4,0.51,1.1,-0.041,0.58,-6
COc1ccc(C(=O)NCCSCc2ccc(C)cc2)cc1,0,0.21,0.7,nt,-5.6*,-8
O=C1c2ccccc2N(Cc2ccc(Cl)cc2)C2=NCCN12,nt,nt,nt,11*,nt,nt
COc1ccc(Nc2nc(Nc3ccc(OC)cc3)nc(SC3=NCCS3)n2)cc1,18,0.85,1.1,nt,-5.9*,16
O=C(C1CC1)N1CCc2cc(S(=O)(=O)N3CCOCC3)ccc21,3,-0.18,0.8,1.6,-0.17,-4
COC(=O)c1oc2ccccc2c1N,-4,0.33,0.9,nt,1.7,-4
Cc1sc2nc(C3CC3)nc(SCC(=O)N3CCc4ccccc4C3)c2c1C,37*,-0.91,1.5,nt,nt,14
COc1ccc(NC(=O)CSc2ccc3c4c(cccc24)C(=O)c2ccccc2-3)cc1,10,-0.61,0.9,nt,-4.4,-19
CCOC(=O)c1c(C)c(C(=O)NCc2ccccn2)c(C)n1CC,19,0.22,1.1,nt,0.54,-1
CCOc1ccccc1N1CC(O)=C(c2nc3ccccc3s2)C1=N,24,-0.82,1,-1,-3.5,3
COc1cccc(C2NC(=O)N(CCCC(=O)O)C(C)=C2C(=O)OCc2ccccc2)c1 (stereo not drawn),nt,0.04,nt,nt,0.89,nt
Cc1cc(=O)[nH]c(SCC(=O)Nc2ccc(Br)cc2)c1C#N,12,0.46,1.1,nt,-9.8*,3
CCOc1ccccc1N/C=C/C(=O)C(C)(C)C,33*,-0.82,0.9,-0.13,-1.8,-18
C=CCn1c(C)cc(C(=O)CSc2nnc(Cc3ccccc3)o2)c1C,96*,-0.38,1.1,nt,-0.86,82*
CCOc1cc(C2C(C(=O)c3ccc(C)o3)=C(O)C(=O)N2CCc2ccccc2)ccc1O (stereo not drawn),4,-4.6*,1.1,-0.087,-2.5,-7
